# Activity calls are given as the source filed them. Rule for the calls: active = hit-call score of the fitted dose curve at least 0.9, where 1 is the maximum; inactive = score below 0.9.
# Experiment: ATG_M_32_CIS: Attagene CIS-FACTORIAL HepG2 Assay for M32 Transcription Factor (Internal Marker) (AID 2282949);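 note: background control marker of the multiplexed CIS panel rather than a real target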
# Settings: HepG2 Attagene cis-factorial M32 reporter, mRNA; actives raise or lower the signal
# Method: ATG_CIS is a cell-based, multiplexed-readout assay that uses HepG2, a human liver cell line, with measurements taken at 24 hours after chemical dosing in a 24-well plate.ATG_M_32_CIS is one of 52 assay component(s) measured or calculated from the ATG_CIS assay. It is designed to make measurements of mRNA induction, a form of inducible reporter, as detected with fluorescence intensity signals by Reverse transcription polymerase chain reaction (RT-PCR) and Capillary electrophoresis technology.Data from the assay component ATG_M_32_CIS was analyzed into 1 assay endpoint. This assay endpoint, ATG_M_32_CIS, was analyzed with bidirectional fitting relative to DMSO as the negative control and baseline of activity. Using a type of inducible reporter, measures of mRNA for gain or loss-of-signal activity can be used to understand the background control at the transcription factor-level as they relate to the gene . Furthermore, this assay endpoint can be referred to as a secondary readout, because this assay has produced multiple assay endpoints where this one serves a background control function. To generalize the intended target to other relatable targets, this assay endpoint is annotated to the background measurement intended target family, where the subfamily is internal marker.
# Human liver HepG2 cells are transiently transfected with multiple reporter transcription units (MRTUs) in 6-well plates using FuGene 6 reagent (Roche; 3 ml FuGene/1 mg DNA). The MRTU constructs are regulated by a cis-regulating element (promoter). […] A major difference between the CIS and TRANS system is that in CIS activities of endogenous TFs are measured, whereas the TRANS assay evaluates changes in activities of exogenous, chimeric NR-Gal4 proteins. […] At the end of 24 hour incubation, total RNA was isolated using TriZol reagent (Invitrogen). The isolated RNA is then reverse-transcribed using oligo(dT) primer and Mo-MLV reverse transcriptase (Invitrogen) with DNAse I (Ambion) treatment for 30 min. The one-tenth of the produced cDNA was amplified by PCR using Taq DNA polymerase (Invitrogen) and two reporter sequence-specific primers. The PCR products were fluorescently labeled by primer extension with 6-arboxyfluorescein (6-FAM) 5'-labeled reporter sequence-specific primer (2 min at 95 C, 20 s at 68 C and 10 min at 72 C) and these products were digested with 5U of HpaI (New England Biolabs) for 2h at 37 C. The fragments were purified using Qiaquick PCR columns (Qiagen), analyzed on an ABI 3130xL genetic analyzer (Applied Biosystems) with peak positions identified by using a set of X-rhodamine (ROX)-labeled MapMarker1000 molecular weight standards (BioVentures). The raw capillary electrophoresis data was processed using Attagraph software (Attagene).
row,Structure (SMILES),outcome
1,CCCCCCCCCCOC(C)=O,inactive
2,CCCCCCCC[N+](C)(CCCCCCCC)CCCCCCCC,inactive
3,CCCCCCCCCCCCCCCC[n+]1ccccc1,inactive
4,C=C(C)C(=O)OCC(C)C,inactive
5,CC(=O)NS(=O)(=O)c1ccc(N)cc1,inactive
6,O=C1CCCCCCCCCCCCCCCO1,inactive
7,CCC(Cc1ccccc1)(C(=O)c1ccc(N2CCOCC2)cc1)N(C)C (stereo not given),inactive
8,CC(CC=O)CCCC(C)(C)O (stereo not given),inactive
9,C=CC(C)(C)C,inactive
10,c1ccc(CCCc2ccncc2)cc1,inactive
11,CCOCC(=O)O,inactive
12,Cc1cc(C)c(C)cc1C,inactive
13,CCCCCCOC(=O)C(C)CC (stereo not given),inactive
14,S=C(NC1CCCCC1)NC1CCCCC1,inactive
15,Cc1ccc(C(C)c2ccc(C)c(C)c2)cc1C,inactive
16,O=c1cc[nH]c(=S)[nH]1,inactive
17,O=c1[nH]c(=O)c2[nH]c(=O)[nH]c2[nH]1,inactive
18,COC(=O)c1ccc2cc(C(=O)OC)ccc2c1,inactive
19,O=C1CC2CC1C1CCCC21 (stereo not given),inactive
20,CC(C)c1ccc(C=O)cc1,inactive

row,Structure (SMILES),outcome
1,O=C1CCCCCN1SSN1CCCCCC1=O,inactive
2,O=C1Nc2ccccc2C1(c1ccc(O)cc1)c1ccc(O)cc1,inactive
3,CC(=O)OC(C)C,inactive
4,CCCOCCOCCOCCO,inactive
5,N#CCc1ccc(Cl)cc1Cl,inactive
6,O=C(O)c1ccccc1Nc1cccc(C(F)(F)F)c1,inactive
7,COC(=O)c1ccccc1OC,inactive
8,COc1ccc(-c2coc3cc(O)ccc3c2=O)cc1,inactive
9,[Cl][Nd]([Cl])[Cl],inactive
10,CCCCC(CC)COC(=O)c1ccccc1O (stereo not given),inactive
11,O=C1CCCCCCCCCCC(=O)OCCO1,inactive
12,O=C(c1ccccc1)C1CCC1,inactive
13,CCCCCCCC(C)=O,inactive
14,CCC(C)OC(=O)c1ccc(O)cc1 (stereo not given),inactive
15,CCc1nccnc1C,inactive
16,Cc1cc(C)c(C)c(O)c1,inactive
17,O=[N+]([O-])C1(Br)COCOC1,inactive
18,Cc1cccc(N(C)C(=S)Oc2ccc3ccccc3c2)c1,inactive
19,c1cc(N(CC2CO2)CC2CO2)ccc1OCC1CO1 (stereo not given),inactive
20,C=CCOc1c(Br)cc(Br)cc1Br,inactive
